Test results as given in PubChem BioAssay (Tox21).
Results filed as inconclusive are left out. The source made the active and inactive calls. Calls come from the whole dose curve; as a rule, active = well fitted curve in the direction sought with a large enough effect in the repeat runs; inconclusive = weak or mixed curves; inactive = no such curve, though single readings can be large; an effect the other way counts as inactive or inconclusive.

What was measured:
[1] = A CellTox Green Cytotoxicity Assay to monitor cytotoxicity in HEK293 cells - 40 hour (AID 1224871); note: nearly all actives have a fitted effect of over 45% in size; note: potency is the fitted concentration of half-maximal effect
Method in brief: (§1)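 Cytotoxicity was tracked continuously in HEK293 cells by a DNA-binding dye excluded from viable cells. Compounds were transferred in DMSO 5 h after seeding; fluorescence was recorded at intervals up to 40 h.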

[2] = qHTS RealTime-Glo MT Cell Viability Assay in HEK293 cells - 16 hour (AID 1224872); note: nearly all actives have a fitted effect of over 50% in size; note: potency is the fitted concentration of half-maximal effect; for activity change, negative = cytotoxicity: top concentration of the series differs between compounds
Method in brief: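 Nonlytic real-time viability readout: viable cells convert prosubstrate to NanoLuc substrate, giving luminescence proportional to live cell number. HEK293, 600 cells/well, compound added after 5 h, continuous culture at 37 C.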

[3] = qHTS RealTime-Glo MT Cell Viability Assay in HepG2 cells - 8 hour (AID 1224873); note: nearly all actives have a fitted effect of over 55% in size; note: potency is the fitted concentration of half-maximal effect
Method in brief: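 HepG2 cells (600/well) mixed with RealTime-Glo MT reagent, settled 5 h at 37 C/5% CO2 before compound addition. Nonlytic NanoLuc luminescence from viable-cell prosubstrate reduction read repeatedly during 40 h treatment at 37 C.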

[4] = qHTS RealTime-Glo MT Cell Viability Assay in HEK293 cells - 40 hour (AID 1224874); settings: RealTime-Glo luminescence; max response: hits give low values; note: nearly all actives have a fitted effect of over 50% in size; note: potency is the fitted concentration of half-maximal effect
Method in brief: (§2)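 Nonlytic bioluminescent viability monitoring. HEK293 at 600 cells/well with reagent; 5 h settle; compound transfer by pintool; plates held at 37 C and read at set time points.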

[5] = A CellTox Green Cytotoxicity Assay to monitor cytotoxicity in HEK293 cells - 24 hour (AID 1224875); note: nearly all actives have a fitted effect of over 45% in size; note: potency is the fitted concentration of half-maximal effect; for activity change: series mostly up to about 77 µM
Method in brief: as §1

[6] = A CellTox Green Cytotoxicity Assay to monitor cytotoxicity in HepG2 cells - 16 hour (AID 1224876); note: nearly all actives have a fitted effect of over 45% in size; note: potency is the fitted concentration of half-maximal effect
Method in brief: (§3)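 Real-time, homogeneous cytotoxicity readout: dead-cell DNA staining by CellTox Green in HepG2 monolayers, fluorescence measured at timed intervals up to 40 h of continuous compound exposure.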

[7] = qHTS RealTime-Glo MT Cell Viability Assay in HepG2 cells - 32 hour (AID 1224877); note: nearly all actives have a fitted effect of over 55% in size; note: potency is the fitted concentration of half-maximal effect
Method in brief: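 Luminescence read-out: viable HepG2 cells reduce a prosubstrate to a NanoLuc substrate, giving a signal proportional to live cell number. Reads taken at 0, 8, 16, 24, 32 and 40 h of compound exposure at 37 C.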

[8] = A CellTox Green Cytotoxicity Assay to monitor cytotoxicity in HepG2 cells - 24 hour (AID 1224878); note: nearly all actives have a fitted effect of over 45% in size; note: potency is the fitted concentration of half-maximal effect
Method in brief: as §3

[9] = A CellTox Green Cytotoxicity Assay to monitor cytotoxicity in HepG2 cells - 40 hour (AID 1224879); note: nearly all actives have a fitted effect of over 40% in size; note: potency is the fitted concentration of half-maximal effect
Method in brief: as §3

[10] = qHTS RealTime-Glo MT Cell Viability Assay in HEK293 cells - 0 hour (AID 1224880)
Method in brief: as §2
% is set by controls: 0 for no effect and ±100 for the full control effect.

O[C@@H](CNC[C@H](O)[C@H]1CCc2cc(F)ccc2O1)[C@@H]1CCc2cc(F)ccc2O1
active: Potency [1] 26.8 µM | Potency [2] 19 µM | Potency [3] 21.3 µM | Potency [4] 19 µM | Potency [5] 26.8 µM | Potency [6] 16.9 µM | Potency [7] 15.1 µM | Potency [8] 10.7 µM | Potency [9] 10.7 µM

CNC1CCCN(c2c(F)cc3c(=O)c(C(=O)O)cn(C4CC4)c3c2OC)C1 (centres undefined)
inactive: Potency [1] | Potency [2] | Potency [3] | max response [4] -1.56% | Potency [5] | Potency [6] | Potency [7] | Potency [8] | Potency [9] | Potency [10]

O=C(O)CNC(=O)c1ccccc1I
inactive: Potency [1] | Potency [2] | Potency [3] | max response [4] 6.48% | Potency [5] | Potency [6] | Potency [7] | Potency [8] | Potency [9] | Potency [10]

CCN(Cc1cccc(S(=O)(=O)O)c1)c1ccc(C(=C2C=CC(=[N+](CC)Cc3cccc(S(=O)(=O)O)c3)C=C2)c2ccccc2S(=O)(=O)[O-])cc1
inactive: Potency [1] | Potency [2] | Potency [3] | max response [4] -0.266% | Potency [5] | Potency [6] | Potency [7] | Potency [8] | Potency [9] | Potency [10]

Nc1ccc(S(=O)(=O)NCc2ccccc2)cc1
inactive: Potency [1] | Potency [2] | Potency [3] | max response [4] -2.82% | Potency [5] | Potency [6] | Potency [7] | Potency [8] | Potency [9] | Potency [10]

CCCCCCCCCCCCCOC(=O)CCSCCC(=O)OCCCCCCCCCCCCC
inactive: cytotoxicity increase [1] 7.8% [at 15.8 µM] | activity change, negative = cytotoxicity [2] -1.74% [at 15.8 µM] | viability change, negative = cytotoxic [3] -12% [at 15.8 µM] | max response [4] -0.06% | activity change [5] 16% [at 15.8 µM, hits give high values] | cytotoxicity increase [6] -0.0072% [at 15.8 µM] | activity change, negative = cytotoxic [7] 0.647% [at 15.8 µM] | cytotoxicity [8] -0.358% [at 15.8 µM] | cytotoxicity increase [9] -4.11% [at 15.8 µM] | activity change, negative = cytotoxicity [10] -5.28% [at 15.8 µM]

C=C(C)c1ccccc1
inactive: Potency [1] | Potency [2] | Potency [3] | max response [4] 1.05% | Potency [5] | Potency [6] | Potency [7] | Potency [8] | Potency [9] | Potency [10]

CCN(CC)C(=O)N1CCN(C)CC1
inactive: Potency [1] | Potency [2] | Potency [3] | max response [4] 4.18% | Potency [5] | Potency [6] | Potency [7] | Potency [8] | Potency [9] | Potency [10]

CC12CC3CC(C)(C1)CC(N)(C3)C2
inactive: Potency [1] | Potency [2] | Potency [3] | max response [4] 3.93% | Potency [5] | Potency [6] | Potency [7] | Potency [8] | Potency [9] | Potency [10]

O=C(O)CCC(=O)c1ccc(-c2ccccc2)cc1
inactive: Potency [1] | Potency [2] | Potency [3] | max response [4] 0.573% | Potency [5] | Potency [6] | Potency [7] | Potency [8] | Potency [9] | Potency [10]

O=S(=O)(O)CO
inactive: Potency [1] | Potency [2] | Potency [3] | max response [4] 4.46% | Potency [5] | Potency [6] | Potency [7] | Potency [8] | Potency [9] | Potency [10]

CCCCCCCCCCCSCC(=O)O
inactive: Potency [1] | Potency [2] | Potency [3] | max response [4] 2.44% | Potency [5] | Potency [6] | Potency [7] | Potency [8] | Potency [9] | Potency [10]

CCCCC[C@H](O)/C=C/[C@H]1[C@H](O)CC(=O)[C@@H]1C/C=C\CCCC(=O)O
inactive: Potency [1] | Potency [2] | Potency [3] | max response [4] 19.7% | Potency [5] | Potency [6] | Potency [7] | Potency [8] | Potency [9] | Potency [10]

CC(=O)Oc1cccc(O)c1
inactive: Potency [1] | Potency [2] | Potency [3] | max response [4] -0.489% | Potency [5] | Potency [6] | Potency [7] | Potency [8] | Potency [9] | Potency [10]

CN=C(N)NC(=O)Nc1c(C)cccc1C
inactive: Potency [1] | Potency [2] | Potency [3] | max response [4] 5.93% | Potency [5] | Potency [6] | Potency [7] | Potency [8] | Potency [9] | Potency [10]

COc1ccc(CCN(C)CCCN2CCc3cc(OC)c(OC)cc3CC2=O)cc1OC
inactive: Potency [1] | Potency [2] | Potency [3] | max response [4] 9.42% | Potency [5] | Potency [6] | Potency [7] | Potency [8] | Potency [9] | Potency [10]

CC1=C2[C@@H]([C@H](C)CC[C@H]2/C=C(\C)C(=O)O)[C@H](O)C1
inactive: Potency [1] | Potency [2] | Potency [3] | max response [4] -2.63% | Potency [5] | Potency [6] | Potency [7] | Potency [8] | Potency [9] | Potency [10]

Cc1cc(CCC(=O)OCCOCCOCCOC(=O)CCc2cc(C)c(O)c(C(C)(C)C)c2)cc(C(C)(C)C)c1O
inactive: Potency [1] | Potency [2] | Potency [3] | max response [4] 6.66% | Potency [5] | Potency [6] | Potency [7] | Potency [8] | Potency [9] | Potency [10]

CC(C)c1ccc(C(=O)N=C(N)N)cc1S(C)(=O)=O
inactive: Potency [1] | Potency [2] | Potency [3] | max response [4] 18.4% | Potency [5] | Potency [6] | Potency [7] | Potency [8] | Potency [9] | Potency [10]

COc1cc(OC)c2ccc(=O)oc2c1
inactive: Potency [1] | Potency [2] | Potency [3] | max response [4] -23.1% | Potency [5] | Potency [6] | Potency [7] | Potency [8] | Potency [9] | Potency [10]

CC(C)(C(=O)c1cccnc1)c1cccnc1
inactive: Potency [1] | Potency [2] | Potency [3] | max response [4] 6.53% | Potency [5] | Potency [6] | Potency [7] | Potency [8] | Potency [9] | Potency [10]

CC(=O)NNC(C)=O
inactive: Potency [1] | Potency [2] | Potency [3] | max response [4] 0.186% | Potency [5] | Potency [6] | Potency [7] | Potency [8] | Potency [9] | Potency [10]
